Source: PubChem BioAssay AID1159580 (chemical genetic matrix, 2015)
“And” between values parts separate entries of the source, which are not always exact repeats. Equal entries are not always repeated. Screen size: about 5,500 compounds; about 2,000 (36%) were called active. Roughly 18% stayed inconclusive and do not appear here. Rule as the data show it: active = normalized growth mostly below about 0.91 (no sharp cut-off); inconclusive = no clear call, values can overlap the other calls; inactive = mostly above about 0.92. The list shows a part of the results.

Assay: chemical genetic growth profiling, strain panel (AID 1159580);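 also: tested at 20 µM; growth read once vehicle control cultures reached saturation at 30 °C; 1 = growth at the plate median or of vehicle wells; lower values mean less growth of the strain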
Conditions: S. cerevisiae deletion strains, growth OD

Measured: normalized growth

Nc1ccc(S(=O)(=O)Nc2ccnn2-c2ccccc2)cc1
inactive: locus YAL013W, strain DEP1, hits give low values 1.04 | locus YAL021C, strain ccr4, hits give low values 0.986 | locus YAL026C, strain drs2, hits give low values 0.977 | locus YAL030W, strain snc1, hits give low values 1.01 | locus YAL040C, strain CLN3, hits give low values 1.02 | locus YBL061C, strain skt5, hits give low values 1.01 | locus YBR009C, strain hhf1, hits give low values 1.01 | locus YBR021W, strain FUR4, hits give low values 0.994 | locus YBR023C, strain chs3, hits give low values 0.999 | locus YBR171W, strain sec66, hits give low values 0.993 | locus YBR229C, strain ROT2, hits give low values 1.01 | locus YBR231C, strain swc5, hits give low values 1.01 | locus YBR279W, strain paf1, hits give low values 0.996 | locus YCL011C, strain gbp2, hits give low values 0.982 | locus YCL016C, strain dcc1, hits give low values 0.999 | locus YCL029C, strain bik1, hits give low values 0.995 | locus YCL061C, strain MRC1 (second series), hits give low values 1.02 | locus YCL061C, strain MRC1, hits give low values 0.997 | locus YCL069W, strain vba3, hits give low values 0.991 | locus YCR088W, strain abp1, hits give low values 0.982 | locus YDL005C, strain med2, hits give low values 0.98 | locus YDL035C, strain GPR1, hits give low values 0.999 | locus YDL040C, strain nat1, hits give low values 0.993 | locus YDL074C, strain BRE1, hits give low values 1.02 | locus YDL101C, strain DUN1, hits give low values 1.02 | locus YDL134C, strain PPH21, hits give low values 0.995 | locus YDL185W, strain tfp1, hits give low values 1 | locus YDL192W, strain arf1, hits give low values 0.995 | locus YDR001C, strain nth1, hits give low values 0.994 | locus YDR069C, strain doa4, hits give low values 0.999 | locus YDR101C, strain arx1, hits give low values 1.01 | locus YDR137W, strain rgp1, hits give low values 0.938 | locus YDR150W, strain NUM1, hits give low values 1.02 and 1.01 | locus YDR159W, strain sac3, hits give low values 1.02 | locus YDR162C, strain NBP2, hits give low values 0.999 | locus YDR195W, strain ref2 0.961 | locus YDR297W, strain sur2, hits give low values 0.998 | locus YDR318W, strain mcm21, hits give low values 0.99 | locus YDR334W, strain swr1, hits give low values 0.95 | locus YDR335W, strain msn5, hits give low values 0.998 | locus YDR363W, strain ESC2, hits give low values 1.01 | locus YDR388W, hits give low values 1 | locus YDR392W, strain spt3, hits give low values 0.96 | locus YDR502C, strain sam2, hits give low values 1.03 | locus YEL003W, strain gim4, hits give low values 0.986 | locus YEL037C, strain rad23, hits give low values 0.991 | locus YEL061C, strain CIN8 (second series), hits give low values 0.992 | locus YEL061C, strain CIN8, hits give low values 1.01 | locus YER002W, strain NOP16, hits give low values 1.01 | locus YER015W, strain faa2, hits give low values 0.997 | locus YER016W, strain bim1, hits give low values 1.01 | locus YER110C, hits give low values 0.993 | locus YER111C, strain swi4, hits give low values 1.01 | locus YER155C, strain BEM2 (second series), hits give low values 1 | locus YER155C, strain BEM2, hits give low values 1.01 | locus YER167W, strain BCK2, hits give low values 1 | locus YFR010W, strain ubp6, hits give low values 0.986 | locus YGL078C, strain dbp3, hits give low values 0.999 | locus YGL086W, strain mad1, hits give low values 1 | locus YGL167C, strain pmr1, hits give low values 1 | locus YGL173C, strain kem1, hits give low values 0.986 | locus YGL227W, strain vid30, hits give low values 0.998 | locus YGL240W, strain doc1, hits give low values 1.02 | locus YGL248W, strain PDE1, hits give low values 1.01 | locus YGL253W, strain hxk2, hits give low values 0.988 | locus YGR135W, strain pre9, hits give low values 0.994 | locus YGR229C, strain SMI1, hits give low values 1.03 | locus YGR252W, strain gcn5, hits give low values 0.958 | locus YHR013C, strain ard1, hits give low values 1.04 | locus YHR027C, strain rpn1, hits give low values 0.987 | locus YHR030C, strain SLT2, hits give low values 1.01 and 0.958 | locus YHR079C, strain IRE1 (second series), hits give low values 0.994 | locus YHR079C, strain IRE1, hits give low values 0.967 | locus YHR094C, strain hxt1, hits give low values 0.988 | locus YHR129C, strain ARP1, hits give low values 1.01 | locus YHR142W, strain chs7, hits give low values 0.965 | locus YHR200W, strain rpn10, hits give low values 0.991 | locus YIL066C, strain RNR3, hits give low values 1.02 | locus YIL073C, strain SPO22, hits give low values 0.972 | locus YIL125W, strain kgd1, hits give low values 1 | locus YIR030C, strain dcg1, hits give low values 0.993 | locus YJL092W, strain hpr5, hits give low values 0.984 | locus YJL095W, strain BCK1 (second series), hits give low values 0.996 | locus YJL095W, strain BCK1, hits give low values 1.05 and 0.981 | locus YJL115W, strain asf1, hits give low values 0.965 | locus YJL129C, strain trk1, hits give low values 0.991 | locus YJL134W, strain LCB3, hits give low values 1 | locus YJL154C, strain vps35, hits give low values 0.979 | locus YJL164C, strain tpk1, hits give low values 0.994 | locus YJL166W, strain qcr8, hits give low values 1.01 | locus YJL168C, strain set2, hits give low values 0.996 | locus YJL187C, strain SWE1 (second series), hits give low values 1.02 | locus YJL187C, strain SWE1, hits give low values 1 | locus YJR043C, strain POL32, hits give low values 1 | locus YJR066W, strain TOR1, hits give low values 0.888
